Measurements published in PubChem BioAssay (NCI).
The panel holds about 83,000 compounds, 20% with a hit somewhere; the sample as a whole holds those more often.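 Testing used 96-well plates and a 48-hour single-concentration exposure. Example: -40 means 40% of the starting cells died.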 Active and inactive are the calls of the source. How the source made its calls: active means growth percent below 10; inactive means the rest.

Assays:
Test in all cases: NCI-60 one-dose screen, 48 h (100 = growth as untreated, 0 = no growth, -100 = all killed)
Conditions in all cases: 10 µM
[1] = tested on: K-562 leukemia
[2] = tested on: MALME-3M melanoma
[3] = tested on: MDA-MB-231 breast
[4] = tested on: RXF 393 renal
[5] = tested on: SF-268 CNS
[6] = tested on: SF-295 CNS
[7] = tested on: SF-539 CNS
[8] = tested on: UACC-257 melanoma
[9] = tested on: M14 melanoma
[10] = tested on: HCT-15 colon
[11] = tested on: HT29 colon
[12] = tested on: SNB-75 CNS
[13] = tested on: SNB-19 CNS
[14] = tested on: U251 CNS
[15] = tested on: PC-3 prostate
[16] = tested on: SK-MEL-5 melanoma
[17] = tested on: UACC-62 melanoma
[18] = tested on: LOX IMVI melanoma
[19] = tested on: SK-MEL-28 melanoma
[20] = tested on: SK-MEL-2 melanoma

Measured: growth

Cc1cccc2c1O/C(=C\c1ccc([N+](=O)[O-])o1)C2=O
active: [1] -44.2% | [2] -32.4% | [3] -47.3% | [4] -80.8% | [5] -39.8% | [7] -59.2% | [8] -65% | [9] -54.1% | [10] -55.2% | [11] -67.4% | [14] -19.7% | [15] -36.3% | [16] -83.5% | [17] -58.9% | [18] -83.6% | [19] -56.6% | [20] -62.8%
inactive: [6] 31.1% | [12] 65% | [13] 44.2%

COc1cccc(Cn2c(-c3nonc3N)nc3ccccc32)c1
inactive: [2] 68.3% | [3] 27.7% | [5] 42% | [8] 49.2% | [9] 20.4% | [10] 24.1% | [13] 53.3% | [14] 18.4% | [15] 11% | [16] 16.8% | [17] 33.9% | [18] 40.9% | [19] 43.7%
active: [1] 9.47% | [4] -40.1% | [6] -26.9% | [7] -34.6% | [11] -5.42% | [12] -16.7% | [20] -12.2%

CC(=O)N(C)c1ccc(Nc2ccc(Nc3ccc(N(C)C(C)=O)cc3)c3c2C(=O)c2ccccc2C3=O)cc1
inactive: [1] 55.8% | [2] 113% | [3] 49.3% | [4] 81.7% | [5] 76.5% | [6] 81.2% | [7] 76.3% | [8] 74.5% | [9] 86.1% | [10] 79.8% | [11] 68.6% | [12] 73.9% | [13] 88.4% | [14] 77.3% | [15] 38.3% | [16] 79% | [17] 88.8% | [18] 55% | [19] 106% | [20] 82.8%

NC(=O)c1ccc(-c2cccc3c(=O)nc(N4CCOCC4)oc23)cc1
inactive: [1] 110% | [2] 85.4% | [3] 91.9% | [4] 104% | [5] 93.8% | [6] 93.9% | [7] 102% | [8] 104% | [9] 97.8% | [10] 102% | [11] 101% | [12] 74.5% | [13] 99.1% | [14] 97.7% | [15] 89.9% | [16] 97.8% | [17] 92.3% | [18] 91.1% | [19] 103% | [20] 102%

COc1ccc(-c2cc(/C=C3\C(=O)Nc4ccc(Cl)cc43)[nH]n2)cc1OC
inactive: [1] 100% | [2] 87.3% | [3] 79.6% | [4] 88.5% | [5] 85.8% | [6] 99.6% | [7] 82.2% | [8] 132% | [9] 101% | [10] 77.5% | [11] 93.5% | [12] 64.2% | [13] 90.9% | [14] 95.2% | [15] 88.4% | [16] 73% | [17] 95.9% | [18] 90.5% | [19] 99.3% | [20] 99.5%

COc1ccc(OC)c(/C=C/c2nnc(Nc3ccc(Cl)cc3)o2)c1
inactive: [1] 80.6% | [2] 41.5% | [3] 70.9% | [4] 56.3% | [5] 76.5% | [6] 46.9% | [7] 90% | [8] 100% | [9] 77.9% | [10] 98.3% | [11] 76.9% | [12] 15.8% | [13] 84.9% | [14] 41.8% | [15] 74.9% | [16] 69.8% | [17] 75.8% | [18] 67.7% | [19] 92.1% | [20] 101%

CCCC#CCN(CC)CC
inactive: [1] 103% | [2] 111% | [3] 109% | [4] 112% | [5] 111% | [6] 80.2% | [7] 99.6% | [8] 93.6% | [9] 108% | [10] 99.6% | [11] 104% | [12] 97.1% | [13] 100% | [14] 91.2% | [15] 86% | [16] 104% | [17] 99.1% | [18] 102% | [19] 108% | [20] 114%

Cc1cc(=O)[nH]c(N/N=C/c2ccccc2O)n1
inactive: [1] 59.9% | [2] 35.1% | [3] 76.6% | [4] 90% | [5] 39.1% | [6] 43.2% | [7] 96.8% | [8] 88% | [9] 29.9% | [10] 40.7% | [11] 46.1% | [12] 89% | [13] 76.9% | [14] 45.9% | [15] 67.4% | [16] 90.8% | [17] 92.3% | [18] 59.5% | [19] 86.3% | [20] 73.9%
